Laboratory results as given in the supplement of paper PMC6555819.

Key:
Experiment in all cases: PBM binding z-score (relative to random genomic background probes); higher = stronger binding; sequences stand for … in GC…GCGATTGACAGCGTAGAATGAAGG
[1] = system: FXR:RXRa (NR concentration 270 nM, RXRa partner concentration 90 nM)
Procedure, shortened: (§1)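 Binding z-scores take random background probes as their reference. They come from custom Agilent 4×180K protein-binding microarrays incubated 1 h with ligand-free nuclear receptor dimers, with antibodies against each partner (one per run) detecting binding. Scanned fluorescence was regression-normalized.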

[2] = system: LXRa:RXRa (NR concentration 270 nM, RXRa partner concentration 90 nM)
Procedure, shortened: as §1

[3] = system: LXRa homodimer (NR concentration 270 nM)
Procedure, shortened: as §1

[4] = system: LXRb:RXRa (NR concentration 270 nM, RXRa partner concentration 90 nM)
Procedure, shortened: as §1

[5] = system: LXRb homodimer (NR concentration 270 nM)
Procedure, shortened: as §1

[6] = system: PPARa:RXRa (NR concentration 270 nM, RXRa partner concentration 90 nM)
Procedure, shortened: as §1

[7] = system: PPARg:RXRa (NR concentration 180 nM, RXRa partner concentration 90 nM)
Procedure, shortened: as §1

[8] = system: PPARg:RXRa 270nM:90nM, anti-RXR (NR concentration 270 nM, RXRa partner concentration 90 nM)
Procedure, shortened: as §1

[9] = system: PPARg:RXRa 30nM:10nM, anti-RXR (NR concentration 30 nM, RXRa partner concentration 10 nM)
Procedure, shortened: as §1

[10] = system: PPARg:RXRa 90nM:30nM, anti-RXR (NR concentration 90 nM, RXRa partner concentration 30 nM)
Procedure, shortened: as §1

Sequence | PBM binding z-score [1] | PBM binding z-score [2] | PBM binding z-score [3] | PBM binding z-score [4] | PBM binding z-score [5] | PBM binding z-score [6] | PBM binding z-score [7] | PBM binding z-score [8] | PBM binding z-score [9] | PBM binding z-score [10]
TCTTGTAAATCAATAGAGGTTAAGAAAGTGCGCT | 0.793 | 3.32 | 0.658 | 1.86 | 0.26 | 1.86 | 0.0624 | 1.82 | 3.77 | 2.44
CTCGTAAGGTCGTGCTCAGGTGAGTATACCAAAC | 3.16 | 2.44 | -0.206 | 1.97 | 0.357 | 3.48 | 0.721 | 1.85 | 0.398 | 1.07
CCGACTGGGGCAAGGTTACCCTAACGCACAGCCA | 0.301 | 0.334 | -0.217 | 0.52 | -1.15 | 1.88 | 2.75 | 3.18 | 0.752 | 2.75
GCGACTGGGGCATCAGCAAGTTACCATAACTTAA | -0.358 | -0.587 | -0.708 | 0.105 | -0.805 | 0.514 | 0.866 | 1.08 | -0.463 | 0.387
GTACCAAGGTGAATAGGTCGTGGATGAGTAGGCG | 1.25 | 1.07 | -0.132 | 0.395 | -0.586 | 2.47 | 1.85 | 2.35 | 0.297 | 1.3
ATCTCTAGGTAAGAATCAGTTCAGTGAAGAACGC | 0.825 | 0.702 | 0.74 | 0.521 | 0.992 | 0.326 | 0.0299 | 0.324 | 0.4 | 0.435
AATACAGGGTCATCGTCGGCCAGAGTACGCACAG | 7.47 | 6.48 | 2.78 | 4.83 | 1.41 | 6.44 | 6.81 | 6.01 | 2.65 | 4.97
ACTATTAGTTGACTTAGGCCAACCGATACGACGC | 0.313 | 0.281 | 0.278 | 0.209 | 1.1 | 0.0554 | 1.05 | 0.478 | 0.505 | 0.622
TAGCCTAGGTCATGGGCCAGTAGACCACGCGAAC | 4.96 | 3.57 | 0.0345 | 2.2 | -0.335 | 4.38 | 4.13 | 3.94 | 1.03 | 3.07
GATACAGGGTCAGCTAGAGGCCCGAGTATGGAAA | 4.27 | 2.31 | -0.511 | 1.8 | -0.813 | 4.42 | 3.6 | 3.1 | 0.492 | 1.92
GCGATTGGGGCAAAGCAGGTTACCATAAGGTTGG | 0.351 | 0.0851 | -0.253 | 0.678 | -0.273 | 1.11 | 0.77 | 0.405 | -0.0974 | 0.132
CTCGAGAGGTCGTGCTCAGGTGAGTATACCAAAC | 3.66 | 2.94 | -0.247 | 3.32 | -0.109 | 4.28 | 1.58 | 2.21 | 0.228 | 1.11
CCTACTGGGCCAAGGTTATTGATCAGTCAAAGCA | 0.116 | 0.594 | -0.113 | 0.269 | -0.596 | 1.78 | 2.64 | 3.06 | 0.701 | 2.48
TCATATAGGTAGACAGGTGAAAGTCCGTAAGTTA | 0.952 | 1.11 | 0.173 | 0.898 | -0.226 | 1.32 | 0.974 | 2.5 | 3.79 | 3.27
GGAACGAGGGCAAGTTGATTGCAGAGTTTGATGG | 1.16 | 0.697 | -0.325 | 0.396 | -0.755 | 1.84 | 0.925 | 1.03 | -0.0716 | 0.569
CGAACTAGGTCATTGACAAGACAGTGAATAGTAA | 3.79 | 2.42 | 0.115 | 2.04 | -0.0491 | 4.5 | 7.38 | 6.17 | 3.72 | 5.54
CCTAGTTGGTCCGGAGGTCACACACCGGATATGA | 3.5 | 3.34 | 2.47 | 3.37 | 0.577 | 3.61 | 2.4 | 3.54 | 1.51 | 3.05
TTACCAAGGTGAGCTGAGGTGGTTGATCCAACTC | -0.284 | -0.505 | -0.878 | -0.761 | -1.22 | 0.275 | -0.0433 | 0.188 | -0.313 | 0.186
CCTAGTTGGTCAGGAGGTTACACACCGGATATGA | 0.491 | 0.633 | 0.538 | 1.02 | 0.258 | 1.5 | 1.14 | 1.4 | 0.448 | 1.07
TCATATAGGTAAATGCTAGTTGAAAGTCCGATCT | 0.79 | 0.719 | 0.081 | 0.689 | -0.0232 | 1.09 | 0.625 | 1.79 | 3.76 | 2.81
AGAACGAGGGCACGCTGAGTTGGTAGCAGAGTAG | 0.682 | 0.402 | -0.489 | -0.113 | -0.719 | 1.87 | 1.62 | 1.46 | -0.03 | 0.942
CCTCGGGGGACAGAAGGTCAGAGCTGTCCGCTTT | 2.39 | 3.78 | 0.464 | 3.58 | 2.95 | 3.5 | 0.517 | 2.66 | 0.439 | 1.51
ATCTCTAGGTAAAAATAGTTCAGTGAATGCAAAT | 0.334 | 4.28 | 0.864 | 0.965 | 0.656 | 0.534 | 0.601 | 0.436 | 0.563 | 0.283
CATACGGGGTCAGCTAGGCCAGAGTAGGGACGGC | 7.18 | 5.6 | 0.0211 | 4.81 | 1.12 | 6.17 | 7.29 | 6.63 | 3.71 | 5.39
